What all share (conditions): mRNA level, 48 h; actives raise or lower the signal
Read-out in assay [1]: adenosine kinase (ADK) gene, ADK (gene 132)
Briefly: LTEA_HepaRG_ADK: Life Technologies and Expression Analysis (LTEA) Assay for adenosine kinase (ADK) gene using HepaRG (AID 2283471). In short, it runs like this:
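ADK expression quantified by qRT-PCR, normalised to three housekeeping genes, after 48 h exposure of HepaRG cells to eight concentrations (top 100 uM, half-log steps, duplicate, 0.5% DMSO). Up- or down-regulation fitted relative to vehicle.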

Read-out in assay [2]: Alpha-fetoprotein (AFP) gene, AFP (gene 174)
Briefly: LTEA_HepaRG_AFP: Life Technologies and Expression Analysis (LTEA) Assay for Alpha-fetoprotein (AFP) gene using HepaRG (AID 2283472). In short, it runs like this: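 qRT-PCR (Fluidigm TaqMan) readout of AFP transcript, normalized to three housekeeping genes, fitted bidirectionally against 0.5% DMSO baseline. HepaRG cells received chemicals for 48 h in serum-free induction medium, top concentration 100 uM, half-log steps.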

Read-out in assay [3]: BCL2L11 (gene 10018)
Briefly: LTEA_HepaRG_BCL2L11: Life Technologies and Expression Analysis (LTEA) Assay for Bcl-2 (BCL2L11) gene using HepaRG (AID 2283473). In short, it runs like this:
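HepaRG, 48 h exposure, 8-pt half-log series from 100 uM in 0.5% DMSO, duplicates; qRT-PCR (Fluidigm TaqMan) for BCL2L11, housekeeping-normalized; bidirectional curve fit relative to DMSO baseline.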

Read-out in assay [4]: Apolipoprotein A-V (APOA5) gene, APOA5 (gene 116519)
Briefly: LTEA_HepaRG_APOA5: Life Technologies and Expression Analysis (LTEA) Assay for Apolipoprotein A-V (APOA5) gene using HepaRG (AID 2283474). A digest of the protocol:
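HepaRG, 48 h chemical exposure in serum-free induction medium, 8-pt half-log series (top 100 uM), 0.5% DMSO vehicle, duplicates. Readout: APOA5 mRNA by qRT-PCR, housekeeping-normalized; bidirectional fit vs DMSO baseline.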

Read-out in assay [5]: Apoptosis regulator Bcl-2 (Homo sapiens) (UniProt P10415)
Briefly: LTEA_HepaRG_BCL2: Life Technologies and Expression Analysis (LTEA) Assay for Bcl-2 gene using HepaRG (AID 2283475). A digest of the protocol: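 qRT-PCR read-out (Fluidigm TaqMan) of BCL2 transcript, normalised to three housekeeping genes, after 48 h chemical exposure of HepaRG cells; 8-point half-log series, top 100 uM, 0.5% DMSO vehicle. Gain or loss of signal fitted relative to DMSO baseline.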

Read-out in assay [6]: Bcl-2 (BID) gene, BID (gene 637)
Briefly: LTEA_HepaRG_BID: Life Technologies and Expression Analysis (LTEA) Assay for Bcl-2 (BID) gene using HepaRG (AID 2283476). A digest of the protocol: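 HepaRG, 48 h exposure, 8-pt half-log series, top 100 uM, 0.5% DMSO vehicle, duplicates. Readout: BID mRNA by TaqMan qRT-PCR; housekeeping-normalized; bidirectional curve fit vs DMSO baseline.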

Read-out in assay [7]: Caspase-3 (Homo sapiens) (UniProt P42574)
Briefly: LTEA_HepaRG_CASP3: Life Technologies and Expression Analysis (LTEA) Assay for cysteine-aspartic acid protease (CASP3) using HepaRG (AID 2283477). A digest of the protocol: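 HepaRG, 48 h exposure, 8 conc. (top 100 uM, half-log steps, duplicate), 0.5% DMSO vehicle; qRT-PCR of CASP3 transcript, housekeeping-normalised (ACTB/GAPDH/POLR2A); bidirectional curve fit vs DMSO baseline.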

Read-out in assay [8]: Cytochrome P450 (CYP24A1), CYP24A1 (gene 1591)
Briefly: LTEA_HepaRG_CYP24A1: Life Technologies and Expression Analysis (LTEA) Assay for Cytochrome P450 (CYP24A1) using HepaRG (AID 2283478). In short, it runs like this:
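qRT-PCR read-out: CYP24A1 transcript levels normalized to three housekeeping genes, bidirectional curve fits against 0.5% DMSO baseline. Human HepaRG cells treated 48 h with chemicals at eight concentrations from 100 uM in half-log steps.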

Read-out in assay [9]: Cytochrome P450 (CYP1A2), CYP1A2 (gene 1544)
The assay can be described thus: LTEA_HepaRG_CYP1A2: Life Technologies and Expression Analysis (LTEA) Assay for Cytochrome P450 (CYP1A2) using HepaRG (AID 2283479). In short, it runs like this:
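HepaRG, 48 h exposure, top 100 uM, half-log 8-pt, 0.5% DMSO vehicle, duplicates. Readout: TaqMan qRT-PCR of CYP1A2 mRNA, housekeeping-normalized (ACTB/GAPDH/POLR2A). Gain/loss fit relative to DMSO baseline.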

Read-out in assay [10]: cysteine-aspartic acid protease (CASP8), CASP8 (gene 841)
Briefly: LTEA_HepaRG_CASP8: Life Technologies and Expression Analysis (LTEA) Assay for cysteine-aspartic acid protease (CASP8) using HepaRG (AID 2283480). In short, it runs like this: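 Concentration-response in duplicate up to 100 uM (half-log steps, 0.5% DMSO) on differentiated HepaRG cultures for 48 h. Expression change of CASP8 mRNA is determined by TaqMan qRT-PCR with housekeeping-gene normalization.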

The source made the active and inactive calls. How the source made its calls: active means hit-call score of the fitted dose curve at least 0.9, where 1 is the maximum; inactive means score below 0.9.

Broadly, the AC50 is the concentration giving half of the maximal activity seen.

Chain of Caspase-3 (Homo sapiens) (P42574 whole entry, looked up): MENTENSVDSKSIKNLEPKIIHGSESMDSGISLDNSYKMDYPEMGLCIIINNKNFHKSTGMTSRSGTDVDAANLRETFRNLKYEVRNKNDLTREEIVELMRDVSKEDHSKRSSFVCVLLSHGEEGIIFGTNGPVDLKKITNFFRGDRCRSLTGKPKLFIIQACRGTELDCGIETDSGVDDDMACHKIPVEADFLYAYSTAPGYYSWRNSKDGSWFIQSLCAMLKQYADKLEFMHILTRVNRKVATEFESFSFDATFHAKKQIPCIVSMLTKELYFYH
Chain of Apoptosis regulator Bcl-2 (Homo sapiens) (P10415 whole entry, looked up): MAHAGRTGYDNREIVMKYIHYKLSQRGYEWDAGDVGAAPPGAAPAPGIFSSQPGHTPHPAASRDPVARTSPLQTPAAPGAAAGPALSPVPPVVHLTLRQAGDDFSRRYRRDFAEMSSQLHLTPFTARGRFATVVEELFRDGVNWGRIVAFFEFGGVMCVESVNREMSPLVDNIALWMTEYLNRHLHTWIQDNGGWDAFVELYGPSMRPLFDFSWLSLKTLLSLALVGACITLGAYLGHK

Consider `C[N+](C)(C)CC1CO1` (centres undefined), for which the compound was called inactive in assay [1], in [2], in assay [3], in assay [4], in assay [5] and in [6]. In addition, the outcome in [7], in [8], in assay [9] and in assay [10] was inactive.
For `O=C(O)C1C2CCC(O2)C1C(=O)O` (centres undefined), the compound was called inactive in assay [1], in assay [3], in assay [5], in [6], in assay [7] and in [8]. For the same compound, the AC50 in [2] is 75.3 µM (active); in assay [4] it was 67.8 µM (active); in assay [9] it was 50 µM (active).
Regarding `c1ccc2c(c1)-c1cccc3cccc-2c13`, the result in [1], in assay [2], in assay [3], in [4], in assay [5] and in assay [6] was inactive. The outcome in [7], in assay [8] and in assay [10] was inactive. Further, in assay [9], the AC50 is 50 µM (active).
Consider `O=C1CCCO1`, for which the values for the AC50 in [1], in assay [7] and in [10] were 50 µM (active), 50 µM (active) and 78.5 µM (active), respectively. The compound was called inactive in [2], in assay [3], in assay [4], in assay [5], in [6] and in assay [8]. The compound was called inactive in assay [9].
Consider `OCCOCCO`, for which the result in assay [1], in [2], in assay [3], in assay [4], in assay [5] and in [6] was inactive. The outcome in assay [7], in assay [8], in assay [9] and in [10] was inactive.
As for `Clc1ccc(Cl)c(Cl)c1`, the compound was classed as inactive in assay [1], in assay [3], in assay [5], in assay [8], in [9] and in [10]. Besides, the AC50 in [2], in assay [4], in assay [6] and in assay [7] was 50 µM (active) throughout.
As for `CC(C)(C)C(O)(CCc1ccc(Cl)cc1)Cn1cncn1` (centres undefined), the call in assay [1], in [3], in assay [6], in assay [7], in assay [8] and in [10] was inactive. For the same compound, the AC50 was 62.2 µM (active) in assay [2], 79.4 µM (active) in [4], 79 µM (active) in assay [5] and 2.92 µM (active) in assay [9].
For `O=P(OCCCl)(OCCCl)OCCCl`, the compound was classed as inactive in assay [1], in [2], in [3], in assay [4], in assay [5] and in assay [6]. The result in [7], in assay [8], in assay [9] and in assay [10] was inactive.
Consider `ClC1=C(Cl)C2(Cl)C3C(Cl)C=CC3C1(Cl)C2(Cl)Cl` (centres undefined), for which the compound was called inactive in assay [1], in assay [3], in [4], in assay [5], in [6] and in [7]. In addition, the call in [8], in assay [9] and in assay [10] was inactive. In addition, the AC50 in assay [2] was 22.7 µM (active).
As to `Cc1ccc(N)cc1`, the result in assay [1], in assay [2], in assay [3], in [4], in assay [5] and in assay [6] was inactive. Also, the compound was called inactive in assay [7], in assay [8], in assay [9] and in [10].
For the compound `Nc1ccc(Oc2ccc(N)cc2)cc1`, the compound was called inactive in [1], in [2], in assay [3], in assay [4], in [5] and in [6]. In addition, the call in assay [7], in assay [8] and in [10] was inactive. Further, the AC50 in assay [9] is 40.7 µM (active).
In the case of `Cc1ccc([N+](=O)[O-])cc1`, the compound was called inactive in assay [1], in [2], in assay [3], in assay [4], in [5] and in assay [6]. The outcome in [7], in assay [8], in [9] and in assay [10] was inactive.
In the case of `Oc1ccccc1Cl`, the call in assay [1], in assay [2], in [3], in [4], in assay [5] and in assay [6] was inactive. Moreover, the compound was called inactive in [7], in [8], in assay [9] and in assay [10].
